Results from PubChem BioAssay AID492994 (Johns Hopkins Ion Channel Center, 2010).
Potency and affinity values are given separately. The source made the active and inactive calls.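 The calls were made as follows: active = TRPC4 ion channel inhibited over 30% at some tested dose, with a fitted dose response curve; inactive = no inhibition or no dose response curve.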

Target: Short transient receptor potential channel 4 (Mus musculus) (UniProt Q9QUQ5)
Assay: TRPC4 inhibitor concentration-response, dose response, cell-based, HEK293 TRPC4/mu-opioid, DAMGO stimulus, Fluo-4 (AID 492994)
Details: HEK293 TRPC4/mu-opioid cells, Fluo-4 calcium flux, DAMGO-activated; series mostly up to 20 µM

Short transient receptor potential channel 4 (Mus musculus), sequence (Q9QUQ5 whole entry, looked up): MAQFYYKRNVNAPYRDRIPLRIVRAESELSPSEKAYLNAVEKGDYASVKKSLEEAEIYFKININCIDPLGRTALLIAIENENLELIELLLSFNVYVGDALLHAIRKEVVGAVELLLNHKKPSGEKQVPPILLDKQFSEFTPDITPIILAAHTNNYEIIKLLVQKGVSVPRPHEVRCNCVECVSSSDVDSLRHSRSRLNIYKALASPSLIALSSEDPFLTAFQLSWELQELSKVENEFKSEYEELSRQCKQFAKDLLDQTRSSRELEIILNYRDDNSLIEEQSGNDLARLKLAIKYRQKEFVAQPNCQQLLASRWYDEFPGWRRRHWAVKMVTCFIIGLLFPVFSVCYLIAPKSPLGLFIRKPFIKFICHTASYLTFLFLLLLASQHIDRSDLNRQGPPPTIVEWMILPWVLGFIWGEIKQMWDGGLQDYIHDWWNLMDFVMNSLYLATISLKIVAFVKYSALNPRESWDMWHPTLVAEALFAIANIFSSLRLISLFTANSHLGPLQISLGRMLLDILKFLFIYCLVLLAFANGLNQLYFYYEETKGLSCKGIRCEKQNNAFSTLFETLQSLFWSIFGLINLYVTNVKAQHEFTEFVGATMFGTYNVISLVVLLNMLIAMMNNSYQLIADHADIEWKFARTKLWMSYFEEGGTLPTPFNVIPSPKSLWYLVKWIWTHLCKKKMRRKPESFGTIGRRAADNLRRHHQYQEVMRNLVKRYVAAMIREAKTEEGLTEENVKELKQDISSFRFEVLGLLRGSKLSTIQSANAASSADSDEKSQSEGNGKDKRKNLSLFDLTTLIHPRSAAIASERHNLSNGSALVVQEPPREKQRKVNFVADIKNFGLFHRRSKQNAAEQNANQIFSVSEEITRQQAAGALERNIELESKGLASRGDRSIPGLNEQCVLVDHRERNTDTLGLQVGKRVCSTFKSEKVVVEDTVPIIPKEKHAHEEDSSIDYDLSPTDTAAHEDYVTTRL

Compound	outcome
Cc1cc(N2CCNCC2)nc2ccccc12	inactive
Cc1cc(N2CCN(C)CC2)nc2ccccc12	inactive
